# Records with an inconclusive call do not appear. Entries that show only a call come without a potency. Activity calls are given as the source filed them. Calls follow the shape of the dose curve; as a rule, active = well fitted cell-killing curve with a large enough effect; inconclusive = small, poorly fitted or top-dose-only effect, or effect the other way; inactive = flat fitted curve, though single readings scatter.
# Test system: JEG-3
# Experiment: Primary qHTS to identify gynecologic anti-cancer compounds using libraries of approved drugs and bioactive compounds (AID 1345084); also: nearly all actives have a fitted effect of over 55% in size
# Details: Gynecologic cancer cell panel viability, ATPlite luminescence, 48 h; series mostly up to 57.5 µM
# Source text: National Center for Advancing Translational Sciences [NCATS] Assay Overview: Chemotherapeutic drug responses vary from cancer to cancer and from patient to patient. These variations could be caused by a number of factors including patient genomic background, tumor mutations, tumor heterogeneity, and aspects of drug treatment. Chemotherapeutic drug resistance is also a common issue and can lead to ineffective treatment and patient death. Here we have profiled the cell killing effects of thousands of compounds to characterize the responses in three gynecological cancers, identify cancer-selective compounds, and understand the diversity of responses to these compounds from pan-cancer suppressors to single cell line selective compounds. In this assay, we screened a 7,914 compound drug library that included approved drug and bioactive compounds in six ovarian, three cervical, and […] placental cancer cell lines using the ATPlite assay for cell viability. […] The cervical cancer cell lines included HeLa, Ca Ski, and C-33 A. The placental cancer cell lines included JEG-3. HEK 293T cells were used as the control cell line to determine the selectivity index. ATPlite is a luminescence based assay reliant on the conversion of a luciferase substrate to light in the presence of ATP. As a cytotoxic compound will suppress growth and decrease the number of cells, the concentration of ATP will decrease, and less light signal will be detected in the well.
# Assay Protocol Summary: 1,000 cells in 4 uL of media were dispensed into white, solid bottom 1536-well plates using a Multidrop Combi (Thermo Scientific). The Assay plates were incubated for 16 hours at 37 C with 5% CO2 in assay plates, followed by the addition of 23 nL of DMSO or drug dissolved in DMSO. Each compound was assayed in five concentrations (0.092, 0.46, 2.3, 11.5, and 57.5 uM), using the automated Wako 1536 Pin Tool workstation and incubated at 37 C with 5% CO2 48 hours. 4 uL of ATPlite, the ATP monitoring reagent, was then added to the each well of the assay plates using the Multidrop Combi reagent dispenser followed by incubation for 15 minutes at room temperature. The resulting luminescence was measured using the ViewLux plate reader.
# Potency is read from the fitted curve at half-maximal effect.
row,SMILES,Potency
1,CCCC(C)(COC(N)=O)COC(=O)NC(C)C (stereo not given),inactive
2,Cc1ccc2c(c1)C1CN(C)CCC1N2 (stereo not given),inactive
3,CNC(=O)N1N=C(c2ccc(N)cc2)c2cc3c(cc2CC1C)OCO3 (stereo not given),inactive
4,CC(C)NCC(O)c1ccccc1Cl (stereo not given),inactive
5,Cn1c(CCCC(=O)O)nc2cc(N(CCCl)CCCl)ccc21,inactive
6,CCC(=O)C(CC(C)N(C)C)(c1ccccc1)c1ccccc1 (stereo not given),inactive
7,Oc1cccc2cccnc12,inactive
8,N[C@@H]1C[C@H]1c1ccccc1,inactive
9,CC(C)CC(N(C)C)C1(c2ccc(Cl)cc2)CCC1 (stereo not given),inactive
10,CCOP(=S)(OCC)Oc1cc(C)nc(C(C)C)n1,inactive
11,CC(=O)[C@H]1CC[C@H]2[C@@H]3CC[C@H]4C[C@](C)(O)CC[C@]4(C)[C@H]3CC[C@]12C,inactive
12,Oc1ccc(Cl)cc1Cc1ccccc1,inactive
13,CC[N+](CC)(CC)CC,inactive
14,O=c1[nH]c2ccccc2n1C1CCN(CCCC(c2ccc(F)cc2)c2ccc(F)cc2)CC1,inactive
15,Cn1cc(C2=C(c3cn(C4CCN(Cc5ccccn5)CC4)c4ccccc34)C(=O)NC2=O)c2ccccc21,inactive
16,CC1OC(C)OC(C)O1 (stereo not given),inactive
17,CCCN1CCC[C@@H]2Cc3nc(N)ncc3C[C@H]21,inactive
18,CNC(=O)c1ccc(N2C(=S)N(c3ccc(C#N)c(C(F)(F)F)c3)C(=O)C23CCC3)cc1F,inactive
19,CC(C)=CC1C(C(=O)OCc2cccc(Oc3ccccc3)c2)C1(C)C (stereo not given),inactive
20,C[C@@H]1O[C@@H](O[C@H]2C[C@@H](O)[C@]3(CO)[C@H]4[C@H](O)C[C@]5(C)[C@@H](C6=CC(=O)OC6)CC[C@]5(O)[C@@H]4CC[C@]3(O)C2)[C@H](O)[C@H](O)[C@H]1O,355 nM (active)

row,SMILES,Potency
1,CN1C[C@H](CNC(=O)OCc2ccccc2)C[C@@H]2c3cccc4c3c(cn4C)C[C@H]21,inactive
2,COC[C@H]1OC(=O)c2coc3c2[C@@]1(C)C1=C(C3=O)C2CCC(=O)[C@@]2(C)C[C@H]1OC(C)=O (stereo not given in full),inactive
3,Oc1ccccc1-c1ccccc1,inactive
4,C#CCN(C)[C@H](C)Cc1ccccc1,inactive
5,Fc1ccc(C(OCCN2CCN(CCCc3ccccc3)CC2)c2ccc(F)cc2)cc1,inactive
6,CC1NCCOC1c1ccccc1 (stereo not given),inactive
7,O=c1[nH]c2ccccc2n1CCCN1CCC(n2c(=O)[nH]c3cc(Cl)ccc32)CC1,inactive
8,CCC1(C2=NCCN2)Cc2ccccc2O1 (stereo not given),inactive
9,CCN(CC)C(=O)N[C@@H]1C=C2c3cccc4[nH]cc(c34)C[C@@H]2N(C)C1,inactive
10,CCCC1CCCCN1 (stereo not given),inactive
11,FC(F)(F)c1cccc(C2=CCN(CCc3ccc4ccccc4c3)CC2)c1,inactive
12,C=C1CC[C@@]2(O)[C@H]3Cc4ccc(O)c5c4[C@@]2(CCN3CC2CC2)[C@H]1O5,inactive
13,O=c1oc2ccccc2c(O)c1C(CC(O)c1ccc(-c2ccc(Br)cc2)cc1)c1ccccc1 (stereo not given),inactive
14,CN(C)CCc1ccc(O)cc1,inactive
15,CCC(COC(=O)c1cc(OC)c(OC)c(OC)c1)(c1ccccc1)N(C)C (stereo not given),inactive
16,Cc1cccc(C)c1NC(=O)CN1CCCC1=O,inactive
17,CC(O)(CS(=O)(=O)c1ccc(F)cc1)C(=O)Nc1ccc(C#N)c(C(F)(F)F)c1 (stereo not given),inactive
18,CCOC(=O)C1(c2ccccc2)CCN(CCC(C#N)(c2ccccc2)c2ccccc2)CC1,inactive
19,C[C@]12CCC(=O)C(O)=C1CC[C@@H]1[C@@H]2CC[C@]2(C)C(=O)CC[C@@H]12,inactive
20,Oc1cc(Cl)ccc1Oc1ccc(Cl)cc1Cl,inactive

# Reference: PubChem BioAssay (NCATS)
